Screens: PubChem, several laboratories
FXN GAA850 act – FXN promoter activators, primary screen, cell-based, luciferase luminescence, HEK293 lucGAA850 | HEK293 lucGAA850 FXN promoter luciferase reporter, 24 h; percent of 10 µM SAHA response | activation, % at 6 µM | 360,000 tested, 0.56% active | AID 540364, 2011;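 active = activation above the average of all compounds screened plus 3 SD, cutoff fixed separately per campaign, cut at about 7.5% in these data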;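 note: 0% = DMSO wells and 100% = 10 µM SAHA wells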
SMARCA2 act – SMARCA2 (BRM) function activators, primary screen, cell-based, luminescence, high throughput | MG213 cells, MMTV-luciferase reporter, dexamethasone, overnight | activation, % at 9.1 µM | 370,000 tested, 1% active; in the data active = activation above about 7.8%;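 note: 0% = vehicle wells and 100% = reference activator wells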
GalR3 antag – GalR3 antagonists in HEK293 cells, primary screen, cell-based, fluorescence readout | HEK293 GalR3-CNG cAMP membrane potential fluorescence; galR3 body fused to GalR1 C-terminus | inhibition, % at 3 µM | 360,000 tested, 0.44% active | AID 651719, 2012;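 active = inhibition above the screen-wide average plus 3 SD, cut at about 13% in these data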;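 note: forskolin and galanin both at EC90 stimulate the cells; cAMP rise reported by CNG channel membrane potential dye signal; 0% = forskolin plus galanin with DMSO and 100% = forskolin alone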
Target sequence (O60755 1-299 limits assumed): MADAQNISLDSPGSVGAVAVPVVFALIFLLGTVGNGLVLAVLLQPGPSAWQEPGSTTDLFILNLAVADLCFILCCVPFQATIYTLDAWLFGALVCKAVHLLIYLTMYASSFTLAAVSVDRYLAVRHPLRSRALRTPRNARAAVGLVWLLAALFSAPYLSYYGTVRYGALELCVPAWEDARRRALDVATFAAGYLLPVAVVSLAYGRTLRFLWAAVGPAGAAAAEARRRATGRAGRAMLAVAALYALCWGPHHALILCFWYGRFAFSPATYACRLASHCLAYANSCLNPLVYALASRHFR
Hsp70 activator – Hsp70 transcriptional activators, primary screen, cell-based, HeLa, Hsp70 promoter luciferase, luminescence, 10 µM. 200,000 tested, 0.04% active. HeLa Hsp70 promoter luciferase reporter; scaled: vehicle 0, proteasome-inhibitor control 100%. activation, % at 10 µM;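 active = activation above the mean across all tested compounds plus 3 SD, cutoff set per campaign, cut at about 5.5% in these data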;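 note: 100% = MG132 at 30 µM as the positive control and 0% = DMSO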
HIF act – HIF pathway transcriptional activators, primary screen, cell-based, U2OS HRE-luciferase, luminescence; 300,000 tested, 0.32% active; activation, % at 7.5 µM (by protocol); U2OS HRE-luciferase reporter; normalized: DMSO 0%, desferrioxamine 100%;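 active = mean activation of at least 10% of the iron chelator positive control signal, with at least half of replicates also reaching 10%; inconclusive = mean and replicate majority disagree about reaching 10%; inactive = mean and most replicates under 10%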
SMARCA2 act conf – SMARCA2 (BRM) function activators, confirmation, cell-based, luminescence, triplicate | shares compounds with SMARCA2 act | MG213 cells, MMTV-luciferase with dexamethasone, overnight; MG213 cells expressing E1A, Rb sequestered; DMSO wells 0%, reference activator 100% | activation, % at 9.1 µM | 3,500 tested, 30% active | AID 652260, 2013;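 active = activation above its plate's cutoff, the mean activation of tested wells plus 3 SD, cut at about 7.9% in these data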
GAL4-VP16 Luc – GAL4-VP16 luciferase reporter activation, counter-screen for SMARCA2 (BRM) activator project, cell-based, pG5luc, luminescence, high throughput; shares compounds with SMARCA2 act; HEK293 GAL4-VP16 pG5luc reporter; scaled: DMSO wells 0%, SAHA wells 100%; activation, % at 9.1 µM; 3,500 tested, 41% active; AID 686939, 2013;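 active = activation above the solvent-only control well mean plus 3 SD, averaged across control plates, cut at about 5.2% in these data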
* = called active by the depositor; ? = inconclusive; · = no result given. Shown are actives, neighbours in structure and some others; about 2.2% of the full set was active somewhere.

SMILES	FXN GAA850 act	SMARCA2 act	GalR3 antag	Hsp70 activator	HIF act	SMARCA2 act conf	GAL4-VP16 Luc
CC(C)CN1C(=O)C[C@@]2(C(=O)N(C)c3ccc(NC(=O)c4cc(F)ccc4F)cc32)C1c1ccccc1 (stereo not given in full)	·	-1	·	·	·	·	·
COc1ccc(/C=N/NC(=O)C2COc3ccccc3O2)cc1OC (stereo not given)	0	1	-11	0	0	·	·
C/C(=N\NC(=S)NCc1ccccc1)c1cccs1	1	8.1*	-7	0	2	2	1
Cc1nonc1CC(=O)NC1CC(C)(C)Cc2c1cnn2-c1ccc(F)cc1 (stereo not given)	0	-1	-4	·	0	·	·
COc1cc2c(cc1NC(=O)c1ccccc1F)CCCC2	6	9.3*	-4	0	4	4	7.6*
CCCCn1c(N)c(N(C)C(=O)c2cc3c(s2)CCCCC3)c(=O)[nH]c1=O	1	8.5*	-6	·	·	0	1
CC1(C(=O)Nc2cnc3ccccc3c2)CCN1Cc1ccc2ccccc2c1 (stereo not given)	2	12*	-5	·	·	-2	1
CCCC[C@H](C(=O)N(C)c1cccc(OC)c1)[C@@H](O)c1ccc(Cl)cc1	·	-4	·	·	·	·	·
COc1cccc(C(=O)Nc2ccc(F)c(F)c2F)c1	6	9.0*	0	0	6	2	7.9*
COC(=O)[C@]12C[C@H](CC(=O)N3CCCC3)C(=O)N(Cc3ccccc3)C1=C[C@H](C1CCCC1)O[C@@H]2C	·	-4	-6	·	·	·	·
Cc1c(C(=O)N2CCCC2)c(S(=O)(=O)Nc2ccccc2)c(C)n1C	-1	14*	-10	·	0	-1	3
Cn1cccc1C(=O)OCc1cc(-c2ccco2)on1	6	8.4*	-6	·	·	4	5.4*
COc1cccc(C2C(C(=O)OC(C)C)=C(C)Nc3ncnn32)c1 (stereo not given)	-3	8.2*	-3	0	-1	1	1
CC(CCc1ccccc1)NC(=O)C(=O)Nc1ccccc1 (stereo not given)	2	8.9*	0	0	3	11*	9.8*
COC(=O)C1CN(CCO)CCS(=O)(=O)N1Cc1cccc(Cl)c1 (stereo not given)	·	3	·	·	·	·	·
CCOC(=O)c1csc(-c2ccc(OC)c(OC)c2)n1	7	2	3	0	0	·	·
CCC1(C)COC(c2ccc3c(c2)OCO3)OC1 (stereo not given)	1	0	-7	·	·	·	·
CC(C)CCNC(=O)C1CCN(c2cncnc2)CC1	·	2	·	·	·	·	·
O=C(Nc1ccc(S(=O)(=O)N2CCCC2)cc1)c1ccc(Br)o1	1	-2	-10	·	0	·	·
COc1ccccc1/C=C/C(=O)Nc1ccc2c(c1)CCC2	6	8.9*	-5	0	4	6	14*
O=C1C(=Cc2cccs2)Oc2ccccc21	5	8.7*	-4	·	·	1	1
COC(=O)[C@]12C[C@H](CC(=O)NCCCCc3ccccc3)C(=O)N(CCC3=CCCCC3)C1=C[C@H](COCc1ccccc1)O[C@@H]2C	·	-4	-5	·	·	·	·
O=C1NC2c3c(I)sc(I)c3C(=O)C2O1 (stereo not given)	-7	8.7*	-3	·	·	-4	0
COc1ccc(-n2ncc3c2CC(C)(C)CC3NC(=O)Cc2nonc2C)cc1 (stereo not given)	2	8.0*	5	·	0	2	0
CC(=O)Nc1c(C(=O)O)oc2ccccc12	0	8.1*	-2	0	0	0	0
SMILES	FXN GAA850 act	SMARCA2 act	GalR3 antag	Hsp70 activator	HIF act	SMARCA2 act conf	GAL4-VP16 Luc
c1ccc(-c2ncc3c(ccc4ccccc43)n2)cc1	2	9.1*	-11	0	0	2	5.1*
COc1ccc2c(=O)c3ccccc3oc2c1	3	4	5	·	3	·	·
Cc1ccccc1Cn1c([N+](=O)[O-])cnc1C	1	9.9*	-3	0	0	-2	0
CC(C)C[C@H]1COc2cc(N3CCSCC3)ccc2S(=O)(=O)N1C	·	-2	·	·	·	·	·
CCCOC(=O)CC1C(=O)NCCN1Cc1ccccc1C (stereo not given)	-1	9.5*	0	0	0	-3	0
COCCCNC(=O)/C=C/c1c(Cl)cccc1Cl	1	0	-5	0	1	·	·
O=C(Cc1c[nH]c2ccccc12)Nc1ccc(Nc2cccnc2)c(-c2cc(F)cc(F)c2)c1	·	2	-8	·	·	·	·
CC(C)OCCCNC(=O)C1CCC(CNS(=O)(=O)c2ccc(Cl)cc2)CC1 (stereo not given)	2	14*	-1	0	-1	-4	1
COCC(=O)N[C@@H]1C[C@@H]2O[C@H](CO)CC[C@@H]2O[C@@H]1CCc1ccc(-c2ccccc2)cc1	·	-4	·	·	·	·	·
O=c1cc(-c2ccc(F)cc2)oc2ccccc12	5	5	-1	0	2	·	·
Cc1ccc2[nH]c3c(=O)n(Cc4ccncc4)cnc3c2c1	1	0	2	-1	0	·	·
O=C(/C=C/c1ccco1)N1CCN(c2ncccn2)CC1	4	8.8*	-1	0	1	6	6.5*
CC1=CC2C3C(=O)N(c4ccccc4)C(=O)C3C1C(=O)C2(O)C(C)C (stereo not given)	·	-3	-6	·	·	·	·
CC(=O)NC(Cc1ccc2c(c1)OCO2)C(=O)N1CCCC1 (stereo not given)	·	-1	·	·	·	·	·
NNC(=O)C(Cc1ccc(O)cc1)N1Cc2ccccc2C1=O (stereo not given)	-2	-4	-3	·	-1	·	·
CCCCC(CCC(=O)O)(C(=O)OCC)c1csc(Nc2ccccc2)n1 (stereo not given)	-1	·	·	0	0	·	·
Cc1cccc(NC(=S)NC(=O)C(c2ccccc2)c2ccccc2)n1	2	-1	-4	0	1	·	·
CCC(N=c1cc(-c2ccc(OC)cc2)oc2ccc(C)cc12)C(=O)O (stereo not given)	7	17*	-6	0	1	11*	8.8*
COc1cccc(C(=O)NCCSc2ccc(F)cc2)c1	5	16*	-7	0	3	12*	10.0*
c1ccc(-c2nc(NCc3cccnc3)c3ccccc3n2)cc1	4	·	·	0	0	·	·
COCCCNC(=O)/C=C/c1ccc(Cl)cc1	2	12*	-3	0	1	3	1
